Several values for one entry are separate records, joined by “and”; a condition that tells them apart may be missing. Identical values can stand only once. Records with an inconclusive call do not appear. Activity calls are given as the source filed them. Unless noted, calls follow the shape of the dose curve; as a rule, active = well fitted curve in the direction sought with a large enough effect; inconclusive = small, poorly fitted or top-dose-only effect, or another doubt; inactive = no such curve, though single readings can be large; an effect the other way counts as inactive or inconclusive.
Assays:
[1] = target: Alpha-galactosidase A (Homo sapiens) (UniProt P06280); assay: Counterscreen for Glucocerebrosidase Inhibitors: qHTS Assay for Human alpha-Galactosidase at pH 4.5 (AID 992); also: 0% is about no effect
Alpha-galactosidase A (Homo sapiens), sequence (P06280 whole entry, looked up): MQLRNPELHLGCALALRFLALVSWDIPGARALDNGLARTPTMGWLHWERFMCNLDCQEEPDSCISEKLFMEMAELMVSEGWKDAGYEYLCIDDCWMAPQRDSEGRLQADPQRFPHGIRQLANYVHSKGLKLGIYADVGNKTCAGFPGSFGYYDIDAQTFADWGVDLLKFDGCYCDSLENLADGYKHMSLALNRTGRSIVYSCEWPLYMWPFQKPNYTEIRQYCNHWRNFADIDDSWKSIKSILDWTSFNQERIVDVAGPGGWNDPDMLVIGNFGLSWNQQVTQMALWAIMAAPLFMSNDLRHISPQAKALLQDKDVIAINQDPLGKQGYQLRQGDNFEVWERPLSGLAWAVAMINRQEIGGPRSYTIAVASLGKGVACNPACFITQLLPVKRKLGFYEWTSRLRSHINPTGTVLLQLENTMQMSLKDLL
Procedure, shortened: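 Quantitative HTS: compounds tested from 0.7 nM up to 77 uM against 2 nM enzyme with 80 uM 4-MU alpha-D-galactopyranoside. The 20 min room-temperature reaction is stopped with 1M NaOH/1M glycine, pH 10.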

[2] = target: alpha-glucosidase (Oryza sativa, rice) (UniProt Q653V4); assay: Counterscreen for Glucocerebrosidase Inhibitors: qHTS Assay for Rice alpha-Glucosidase at pH 5.0 (AID 997);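 also: 0% = full activity with enzyme and -100% = basal without enzyme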
Procedure, shortened: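 Rice alpha-glucosidase (4 nM final) with 400 uM 4-methylumbelliferyl-alpha-D-glucopyranoside in citrate buffer pH 5.0, 20 min at room temperature, stopped at pH 10; fluorescence 365/440 nm, compounds 0.7 nM–77 uM, AC50 from Hill fits.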

[3] = Validation of Assay for Modulators of Lamin A Splicing (AID 1459; active = well fitted curve in the direction sought with a large enough effect in the signal ratio; the % refers to the signal ratio;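 also: cells exposed to compound for two days before reading; 0% is about no effect; ratio rise marks activators and ratio drop marks inhibitors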)
Procedure, shortened: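 Splicing correction read as GFP (500-530 nm) over DsRed2 (575-640 nm) object intensity after 48 h compound exposure of reporter HeLa S3 clones (600 cells/well, 2% FBS medium); ancitabine and cycloheximide titrations, 0.5% DMSO as vehicle.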

[4] = qHTS Assay for Lipid Storage Modulators (AID 1519; calls by dose curve; as to activity change, negative = inhibition: % is scaled to controls: 0 for no effect and ±100 for the full control effect); conditions: Drosophila S3 cells, BODIPY lipid droplet/cell ratio, laser cytometry, cells loaded with oleic acid
Procedure, shortened: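 Cells seeded at 5,000 per well were treated with compounds over a concentration series and loaded with oleic acid (400 uM, as added). Lipid droplet fluorescence (488 nm excitation, 500-530 nm channel) was read by laser-scanning cytometry and normalized to 20 uM Triacsin C.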

[5] = target: DNA repair nuclease/redox regulator APEX1 (Homo sapiens) (UniProt P27695); assay: qHTS Validation Assay for Inhibitors of the Human Apurinic/apyrimidinic Endonuclease 1 (APE1) (AID 1705;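 also: TAMRA fluorescence gain over two minutes as APE1 cuts a quenched THF abasic duplex; % is scaled to controls: 0 for no effect and ±100 for the full control effect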)
DNA repair nuclease/redox regulator APEX1 (Homo sapiens), sequence (P27695 whole entry, looked up): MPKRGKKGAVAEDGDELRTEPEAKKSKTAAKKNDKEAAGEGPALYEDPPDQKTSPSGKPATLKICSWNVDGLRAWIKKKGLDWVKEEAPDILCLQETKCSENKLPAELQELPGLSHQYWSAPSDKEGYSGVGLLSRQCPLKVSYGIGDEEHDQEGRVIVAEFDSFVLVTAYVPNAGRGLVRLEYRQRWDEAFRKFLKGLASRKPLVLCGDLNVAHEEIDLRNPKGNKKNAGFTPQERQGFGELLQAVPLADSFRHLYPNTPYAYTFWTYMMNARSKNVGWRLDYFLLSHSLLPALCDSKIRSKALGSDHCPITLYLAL
Procedure, shortened: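 Activity read as rising fluorescence (598 nm emission, 525 nm excitation) from incision of a TAMRA/BHQ-2 duplex carrying a THF abasic site (50 nM). Compound and enzyme sat 15 min at RT before substrate start; signal change between first and third 60-s reads.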

[6] = target: Endonuclease 4 (Escherichia coli (strain K12)) (UniProt P0A6C1); assay: Counterscreen for APE1 Inhibitors: qHTS Validation Assay for Inhibitors of Endonuclease IV (AID 1708); also: % is scaled to controls: 0 for no effect and ±100 for the full control effect
Procedure, shortened: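 E. coli EndoIV at 2 nM final, preincubated 15 min at room temperature with compound, then 50 nM TAMRA/BHQ-2 THF abasic-site duplex added. Buffer: 50 mM Tris-HCl pH 7.5, 50 mM NaCl, 2 mM MgCl2, 1 mM DTT, 0.01% Tween-20. Kinetic fluorescence increase, third minus first read.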

[7] = qHTS for differential inhibitors of proliferation of Plasmodium falciparum line D10 (AID 1877);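 also: parasites grown with compound for 72 h before DNA staining; plate controls were vehicle wells for no effect and reference inhibitor wells for full effect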
[8] = qHTS for differential inhibitors of proliferation of Plasmodium falciparum line Dd2 (AID 1882); conditions: Potency: Plasmodium falciparum Dd2 proliferation inhibition;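 also: plate controls were DMSO vehicle for no effect and 0.29 µM artemisinin for full effect; nearly all actives have a fitted effect of over 65% in size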
Procedure, shortened: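 Dd2-infected erythrocytes (0.3% parasitemia, 2.5% hematocrit final) incubated with compound 72 h at 37 C, 5% CO2; lysed with saponin/Triton buffer containing SYBR Green I, incubated overnight in the dark, then read by fluorescence (485/535 nm). Normalized to 0.29 uM artemisinin and DMSO.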

[9] = qHTS for differential inhibitors of proliferation of Plasmodium falciparum line W2 (AID 1883); conditions: Potency: Plasmodium falciparum W2 proliferation inhibition;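 also: potency is read from the fitted curve at half-maximal effect; parasites grown with compound for 72 h before lysis and staining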
[10] = qHTS for differential inhibitors of proliferation of Plasmodium falciparum line 3D7 (AID 1876); also: potency is read from the fitted curve at half-maximal effect
[11] = qHTS for differential inhibitors of proliferation of Plasmodium falciparum line 7G8 (AID 1815);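 also: parasite growth measured after three days of incubation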; also: potency is read from the fitted curve at half-maximal effect;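 as to activity change, negative = inhibition: plate controls were vehicle wells for no effect and reference inhibitor wells for full effect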
[12] = qHTS for differential inhibitors of proliferation of Plasmodium falciparum line GB4 (AID 1816); conditions: Potency: Plasmodium falciparum GB4 proliferation inhibition;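 also: parasite growth measured after 72 h incubation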; also: potency is read from the fitted curve at half-maximal effect;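 as to activity change, negative = inhibition: 0% = vehicle DMSO and -100% = reference inhibitor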
[13] = qHTS for differential inhibitors of proliferation of Plasmodium falciparum line HB3 (AID 1886); conditions: Potency: Plasmodium falciparum HB3 proliferation inhibition;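 also: parasites grown with compound for 72 h before SYBR Green readout; plate controls were vehicle for no effect and reference inhibitor for full effect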
[14] = qHTS Assay for Modulators of Human Peripheral Myelin Protein 22 (PMP22) Expression/Activity (AID 1967; active = well fitted curve in the direction sought with a large enough effect in the signal ratio; the % refers to the signal ratio;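 also: 0% = untreated cells and 100% end not stated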)
Procedure, shortened: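 Readout is the corrected green/red luminescence ratio after 24 h compound exposure, normalised to untreated cells (0%). Engineered MSC80 mouse Schwann cells express green luciferase from the mouse Pmp22 promoter and red luciferase from EF-alpha as internal control.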

[15] = target: Ferritin light chain (Equus caballus) (UniProt P02791); assay: qHTS Validation Assay for Identification of Novel General Anesthetics (AID 2323); also: % is scaled to controls: 0 for no effect and ±100 for the full control effect
Ferritin light chain (Equus caballus), sequence (P02791 2-175 limits assumed): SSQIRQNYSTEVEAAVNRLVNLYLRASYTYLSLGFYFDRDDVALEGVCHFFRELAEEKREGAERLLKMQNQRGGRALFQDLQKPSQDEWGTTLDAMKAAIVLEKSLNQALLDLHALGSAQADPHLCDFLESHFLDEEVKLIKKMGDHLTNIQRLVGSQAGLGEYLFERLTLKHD
Procedure, shortened: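 Competitive displacement of the profluorescent anesthetic 1-AMA (50% saturated, PBS) from 10 uM apoferritin, 10 min, room temperature. Activity is normalized 380/535 nm fluorescence; concentration-response fitted with a four-parameter Hill equation.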

[16] = Cell Viability - LYMP1-002 - Assay at 40 hr (AID 994);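 also: 0% = DMSO only and full inhibition = 92 µM tetraoctylammonium bromide; nearly all actives have a fitted effect of over 60% in size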
Procedure, shortened: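 LYMP1-002 human lymphoblastoid cells (2500/well, complete medium) were treated with compounds for 40 hr at 37 C. Intracellular ATP was measured by CellTiter-Glo luminescence, and AC50 values came from Hill-equation fits of concentration-response data; tetraoctylammonium bromide was the positive control.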

[17] = qHTS Assay for Identification of Small Molecule Inducers of Hypoxia Response (AID 2120; active = well fitted curve in the direction sought with a large enough effect in the signal ratio, with a control signal flat, not every such curve was filed as active; the % refers to the signal ratio; also: 0% is about no effect)
Procedure, shortened: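 HRE-bla ME-180 cells in Opti-MEM with 0.5% dialyzed FBS, pre-plated 4-5 h, then compound titration for 17 h at 37 degrees Celsius. CCF4 loaded 2.5 h at room temperature; 460/530 nm ratio gave %Activity and AC50 for induction.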

[18] = measured here: cell count channel max response
[19] = measured here: lipid channel max response

Cc1cccc(C#Cc2ccccc2)n1
outcome [1]: inactive | outcome [2]: inactive | outcome [3]: inactive | activity change, negative = inhibition ([4]; at 57.5 µM (top of the series)): 0.257% (inactive) | max response [4, 18]: -2.56% | max response [4, 19]: -2.47% | Potency [5]: inactive | outcome [6]: inactive | Potency [7]: inactive | Potency [8]: inactive | Potency [9]: 12.6 µM (active)

CN(C)CCCC1(c2ccc(F)cc2)OCc2cc(C#N)ccc21 (stereo unspecified)
outcome [3]: inactive | activity change, negative = inhibition ([4]; at 57.5 µM (top of the series)): 0.497% (inactive) | max response [4, 18]: -10.6% | max response [4, 19]: -12.9% | Potency [5]: inactive | outcome [6]: inactive | Potency [10]: 10 µM (active) | Potency [9]: 2.24 µM (active)

O=C1c2ccccc2-c2n[nH]c3cccc1c23
outcome [1]: inactive | outcome [2]: inactive | outcome [3]: inactive | activity change, negative = inhibition ([4]; at 57.5 µM (top of the series)): 2.36% (inactive) | max response [4, 18]: -6.85% | max response [4, 19]: -4.08% | Potency [11]: 10 µM (active) | Potency [10]: 12.6 µM (active) | Potency [9]: 7.94 µM (active)

C[C@@H](N)C1CCC(C(=O)Nc2ccncc2)CC1 (stereo partly specified)
outcome [3]: inactive | activity change, negative = inhibition ([4]; at 57.5 µM (top of the series)): 2.12% (inactive) | max response [4, 18]: -4.26% | max response [4, 19]: -0.634% | Potency [5]: inactive | outcome [6]: inactive | Potency [11]: inactive | Potency [12]: inactive | Potency [10]: inactive | Potency [7]: inactive | Potency [8]: inactive | Potency [13]: inactive | outcome [14]: inactive | Potency [15]: inactive

Cc1cc2cc3c(C)cc(=O)oc3c(C)c2o1
activity change, negative = inhibition ([4]; at 25.7 µM (top of the series)): -0.305% (inactive) | max response [4, 18]: -4.86% | max response [4, 19]: -6.06%

CCOc1cc(CC(=O)N[C@@H](CC(C)C)c2ccccc2N2CCCCC2)ccc1C(=O)O
activity change, negative = inhibition ([4]; at 25.7 µM (top of the series)): 0.216% (inactive) | max response [4, 18]: -5.3% | max response [4, 19]: -9.52%

CC1(C)NC(=O)N(c2ccc([N+](=O)[O-])c(C(F)(F)F)c2)C1=O
outcome [1]: inactive | outcome [2]: inactive | outcome [3]: inactive | activity change, negative = inhibition ([4]; at 57.5 µM (top of the series)): -13.9% (inactive) and -13.7% (inactive) | max response [4, 18]: -10.4% and -26.6% | max response [4, 19]: -19.8% and -35.1% | Potency [5]: inactive | outcome [6]: inactive | Potency [11]: inactive | Potency [12]: inactive | Potency [10]: inactive | Potency [7]: inactive | Potency [8]: inactive | Potency [13]: inactive | outcome [14]: inactive | Potency [15]: inactive

Oc1ccc(OCc2ccccc2)cc1
activity change, negative = inhibition ([4]; at 25.7 µM (top of the series)): -0.0547% (inactive) | max response [4, 18]: -20% | max response [4, 19]: -20.9%

Cc1cc2c(s1)Nc1ccccc1N=C2N1CCN(C)CC1
activity change, negative = inhibition ([4]; at 57.5 µM (top of the series)): 13.5% (inactive) | max response [4, 18]: -2.56% | max response [4, 19]: 9.09%

O=C(CCc1ccc(O)cc1)c1c(O)cc(O)cc1O
outcome [1]: inactive | outcome [2]: inactive | outcome [3]: inactive | activity change, negative = inhibition ([4]; at 57.5 µM (top of the series)): 10.4% (inactive) | max response [4, 18]: 5.8% | max response [4, 19]: 18.1% | Potency [5]: inactive | outcome [6]: inactive | Potency [12]: 11.2 µM (active) | Potency [7]: inactive | Potency [9]: 14.1 µM (active) | Potency [15]: inactive

COc1cc(OC)c(C(=O)CCCN2CCCC2)c(OC)c1
activity change, negative = inhibition ([4]; at 25.7 µM (top of the series)): -0.942% (inactive) | max response [4, 18]: -9.33% | max response [4, 19]: -9.82%

CCCOc1ccc2nc(NC(=O)OC)[nH]c2c1
activity change, negative = inhibition ([4]; at 57.5 µM (top of the series)): 5.26% (inactive) | max response [4, 18]: 3.19% | max response [4, 19]: 11.6%

CC(=O)N1CCN(c2ccc(OC[C@H]3CO[C@](Cn4ccnc4)(c4ccc(Cl)cc4Cl)O3)cc2)CC1
outcome [1]: inactive | outcome [2]: inactive | outcome [3]: inactive | Potency [5]: inactive | outcome [6]: inactive

OC(CN1CCN(c2cccc(Cl)c2)CC1)C(c1ccccc1)c1ccccc1 (stereo unspecified)
outcome [3]: inactive | Potency [5]: inactive | Potency [11]: 14.1 µM (active) | Potency [9]: 10 µM (active) | Potency [15]: inactive

O=c1oc2cc(O)ccc2s1
activity change, negative = inhibition ([4]; at 57.5 µM (top of the series)): 5.97% (inactive) | max response [4, 18]: 14.5% | max response [4, 19]: 23.2%

S=c1nc[nH]c2nc[nH]c12
activity change, negative = inhibition ([4]; at 57.5 µM (top of the series)): 2.17% (inactive) | max response [4, 18]: 9.84% | max response [4, 19]: 14.8%

O=C(O)c1cn(-c2ccc(F)cc2)c2cc(N3CCNCC3)c(F)cc2c1=O
activity change, negative = inhibition ([4]; at 57.5 µM (top of the series)): 4.61% (inactive) | max response [4, 18]: 14.8% | max response [4, 19]: 20.1%

O=C(NCC1CCCCN1)c1cc(OCC(F)(F)F)ccc1OCC(F)(F)F (stereo unspecified)
outcome [3]: inactive | Potency [5]: inactive | outcome [6]: inactive | Potency [15]: inactive

Cc1cc(=O)oc2cc(O)ccc12
activity change, negative = inhibition ([4]; at 25.7 µM (top of the series)): 0.949% (inactive) | max response [4, 18]: -7.84% | max response [4, 19]: -11.2%

O=C(NC(Cc1cc(=O)[nH]c2ccccc12)C(=O)O)c1ccc(Cl)cc1 (stereo unspecified)
activity change, negative = inhibition ([4]; at 57.5 µM (top of the series)): 11.1% (inactive) | max response [4, 18]: 17.3% | max response [4, 19]: 35%

Cc1cc(O)c2c(c1)C(=O)c1cc(O)cc(O)c1C2=O
outcome [1]: inactive | Potency [16]: inactive | outcome [2]: inactive | outcome [3]: inactive | activity change, negative = inhibition ([4]; at 57.5 µM (top of the series)): -0.138% (inactive) and 5.28% (inactive) | max response [4, 18]: 55.1% and -15.9% | max response [4, 19]: 55.2% and -8.66% | outcome [6]: inactive | Potency [7]: inactive | Potency [8]: inactive | outcome [17]: inactive

Cc1ncc([N+](=O)[O-])n1CC(C)O (stereo unspecified)
activity change, negative = inhibition ([4]; at 57.5 µM (top of the series)): 2.12% (inactive) | max response [4, 18]: 10.3% | max response [4, 19]: 12.9%

Source: PubChem BioAssay (NCATS)
